Laboratory results from PubChem BioAssay (EPA / NIEHS).
Inconclusive results are not listed. Calls of active or inactive are those of the source. The calls were made as follows, unless noted: active = hit-call score of the fitted dose curve at least 0.9, where 1 is the maximum; inconclusive = response in the unintended direction; inactive = score below 0.9.

How the values were obtained:
[1] = ATG_TCF_b_cat_CIS: Attagene CIS-FACTORIAL HepG2 Assay for human T-Cell-Factor with beta-catenin (TCF/b-cat) (AID 2282965; active = hit-call score of the fitted dose curve at least 0.9, where 1 is the maximum; inactive = score below 0.9); details: HepG2 TCF/beta-catenin cis-reporter transcription, actives raise or lower the signal
Procedure, shortened: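 Endogenous TCF/LEF activity read as reporter transcript level via RT-PCR and capillary electrophoresis fluorescence in transfected HepG2, 24 h exposure; gain or loss of signal fitted against DMSO controls.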

[2] = ATG_TAL_CIS: Attagene CIS-FACTORIAL HepG2 Assay for human TAL Basal Promoter (AID 2282966; active = hit-call score of the fitted dose curve at least 0.9, where 1 is the maximum; inactive = score below 0.9;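 also: background control endpoint measuring basal TAL promoter reporter mRNA not a specific factor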); details: HepG2 Attagene cis-factorial TAL promoter reporter; actives raise or lower the signal
Procedure, shortened: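 Transiently transfected HepG2 (cis-regulated reporter units), 24 h treatment, mRNA read by fluorescent CE after RT-PCR; bidirectional fit, DMSO baseline.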

[3] = ATG_TGFb_CIS: Attagene CIS-FACTORIAL HepG2 Assay for human Transforming Growth Factor (TGF) (AID 2282967; active = hit-call score of the fitted dose curve at least 0.9, where 1 is the maximum; inactive = score below 0.9); details: HepG2 Attagene CIS TGFb reporter, mRNA transcription; actives raise or lower the signal
Procedure, shortened: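 Transient MRTU transfection of HepG2 (FuGene 6). Dose 24 h. TriZol RNA, oligo(dT) RT, PCR, 6-FAM primer extension, HpaI cut, CE. Bidirectional fit, DMSO = baseline.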

[4] = biological target: Nuclear receptor subfamily 1 group I member 3 (Homo sapiens) (UniProt Q14994); experiment: ATG_CAR_TRANS: Attagene TRANS-FACTORIAL HepG2 Assay for human Constitutive Androstane Receptor (CAR) (AID 2282969); details: HepG2 Attagene TRANS-FACTORIAL CAR reporter;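 also: activators raise reporter mRNA above DMSO so AC50 marks induction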
Procedure, shortened: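 Signal is reporter mRNA induction relative to DMSO, measured 24 h after dosing by RT-PCR with fluorescent primer extension and capillary electrophoresis. Human HepG2 liver cells carried transiently transfected chimeric NR-Gal4/GAL4-UAS reporter constructs.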

[5] = biological target: X-box-binding protein 1 (Homo sapiens) (UniProt P17861); experiment: ATG_Xbp1_CIS: Attagene CIS-FACTORIAL HepG2 Assay for human X-box Binding Protein 1 (XBP1) (AID 2282972; active = hit-call score of the fitted dose curve at least 0.9, where 1 is the maximum; inactive = score below 0.9); details: HepG2 XBP1 cis-element reporter, Attagene multiplex; actives raise or lower the signal
Procedure, shortened: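 Reporter transcripts were quantified by RT-PCR with fluorescent primer extension and capillary electrophoresis after 24 h chemical exposure. Cells: transiently transfected HepG2 carrying cis-regulated reporter constructs; data fitted bidirectionally relative to DMSO.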

[6] = ATG_M_19_TRANS: Attagene TRANS-FACTORIAL HepG2 Assay for M19 Transcription Factor (Internal Marker) (AID 2282974); details: HepG2 Attagene TRANS-FACTORIAL M19 internal marker reporter
Procedure, shortened: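 Gain-of-signal in reporter mRNA, relative to DMSO, was scored from capillary electrophoresis fluorescence. HepG2 cells carried transiently transfected multiple reporter transcription units and were incubated with test chemicals for 24 h.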

[7] = ATG_GAL4_TRANS: Attagene TRANS-FACTORIAL HepG2 Assay for GAL4 (Internal Marker) (AID 2282976); details: HepG2 Attagene TRANS GAL4 internal marker reporter
Procedure, shortened: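 HepG2 cells transiently transfected with multiplexed GAL4-UAS reporter constructs were dosed for 24 h. Reporter mRNA was measured by RT-PCR, 6-FAM primer extension, HpaI digestion and capillary electrophoresis, and gain of signal was fitted relative to DMSO.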

[8] = biological target: Oxysterols receptor LXR-alpha (Homo sapiens) (UniProt Q13133); experiment: ATG_LXRa_TRANS: Attagene TRANS-FACTORIAL HepG2 Assay for human Liver X Receptor alpha (LXRa) (AID 2282980); details: HepG2 Attagene TRANS reporter, LXRa transactivation
Procedure, shortened: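 HepG2 cells were transiently transfected with multiplexed reporter units driven by chimeric LXRa–GAL4 fusion proteins, then dosed for 24 h. Reporter mRNA was quantified by RT-PCR, fluorescent labelling and capillary electrophoresis; gain of signal fitted against DMSO baseline.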

[9] = biological target: Hepatocyte nuclear factor 4-alpha (Homo sapiens) (UniProt P41235); experiment: ATG_HNF4a_TRANS: Attagene TRANS-FACTORIAL HepG2 Assay for human Hepatocyte Nuclear Factor 4 alpha (HNF4a) (AID 2282982); details: HepG2 HNF4a transactivation reporter, mRNA readout
Procedure, shortened: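 Multiplexed reporter assay: transfected HepG2, 24 h exposure, total RNA → oligo(dT) RT → PCR → 6-FAM extension → HpaI digest → CE fluorescence. DMSO = negative control.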

[10] = biological target: Nuclear receptor subfamily 4 group A member 2 (Homo sapiens) (UniProt P43354); experiment: ATG_NURR1_TRANS: Attagene TRANS-FACTORIAL HepG2 Assay for human Nuclear Receptor Related Protein 1 (NURR1) (AID 2282985); details: HepG2 Attagene TRANS reporter, mRNA readout
Procedure, shortened: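 Measures transcriptional activation by an exogenous NR-Gal4 chimera in transfected HepG2 liver cells. After 24 h, reporter RNA is reverse-transcribed, amplified and resolved by capillary electrophoresis; DMSO defines baseline.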

[11] = biological target: Transcriptional activator Myb (Homo sapiens) (UniProt P10242); experiment: ATG_Myb_CIS: Attagene CIS-FACTORIAL HepG2 Assay for human Myeloblastosis (Myb) Proto-Oncogene Transcription Factor (AID 2282986; active = hit-call score of the fitted dose curve at least 0.9, where 1 is the maximum; inactive = score below 0.9); details: HepG2 Attagene CIS-FACTORIAL Myb reporter transcription; actives raise or lower the signal
Procedure, shortened: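 Multiplexed cis-reporter system in HepG2: transient transfection, 24 h treatment, mRNA readout by RT-PCR and capillary electrophoresis. Both increases and decreases are scored versus DMSO negative control.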

[12] = biological target: Estrogen receptor (Homo sapiens) (UniProt P03372); experiment: ATG_ERa_TRANS: Attagene TRANS-FACTORIAL HepG2 Assay for human Estrogen Receptor alpha (ERa) (AID 2282970); details: HepG2 Attagene TRANS ERa GAL4 reporter, mRNA
Procedure, shortened: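 One of 30 multiplexed endpoints from a HepG2 TRANS system, this one reports ERa-Gal4-driven reporter mRNA. Transcripts were quantified 24 hours post-dosing by fluorescent RT-PCR and capillary electrophoresis, with activity scored as induction over DMSO.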

[13] = biological target: Glucocorticoid receptor (Homo sapiens) (UniProt P04150); experiment: ATG_GR_TRANS: Attagene TRANS-FACTORIAL HepG2 Assay for human Glucocorticoid Receptor (GR) (AID 2282978); details: HepG2 Attagene TRANS GR reporter, mRNA transcription;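 also: activators score as hits since higher reporter transcript over DMSO is fitted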
Procedure, shortened: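 HepG2 transient transfection, multiple reporter units, GAL4-UAS under NR-GAL4 chimera control. 24 h treatment. Reporter mRNA by RT-PCR/CE fluorescence, DMSO as negative control.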

[14] = biological target: Bile acid receptor (Homo sapiens) (UniProt Q96RI1); experiment: ATG_FXR_TRANS: Attagene TRANS-FACTORIAL HepG2 Assay for Farnesoid X Receptor (FXR) (AID 2282979); details: HepG2 Attagene TRANS FXR-GAL4 reporter transcription;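 also: hits raise reporter mRNA above DMSO so AC50 marks FXR activation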
Procedure, shortened: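 HepG2 cells transiently transfected with reporter constructs in which a chimeric FXR-GAL4 protein drives a GAL4-UAS reporter; 24 h compound exposure. Reporter mRNA measured by RT-PCR, FAM labelling, HpaI digestion and capillary electrophoresis; gain-of-signal versus DMSO.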

[15] = biological target: Oxysterols receptor LXR-beta (Homo sapiens) (UniProt P55055); experiment: ATG_LXRb_TRANS: Attagene TRANS-FACTORIAL HepG2 Assay for human Liver X Receptor beta (LXRb) (AID 2282981); details: HepG2 Attagene TRANS GAL4-LXRb reporter, mRNA
Procedure, shortened: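 After 24 h of chemical treatment, transfected HepG2 cells yield total RNA; reporter cDNA is PCR-amplified, FAM-labelled, HpaI-cut and run on capillary electrophoresis. Signal reflects chimeric LXRb-Gal4 activity on GAL4-UAS reporters.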

[16] = ATG_M_06_TRANS: Attagene TRANS-FACTORIAL HepG2 Assay for M06 Transcription Factor (Internal Marker) (AID 2282983); details: HepG2 Attagene TRANS M06 internal marker reporter
Procedure, shortened: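 In this multiplexed HepG2 system, compounds are incubated 24 h with cells carrying GAL4-UAS reporter units. Reporter RNA is amplified and resolved by capillary electrophoresis, and induction is scored against DMSO.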

[17] = ATG_M_32_TRANS: Attagene TRANS-FACTORIAL HepG2 Assay for M32 Transcription Factor (Internal Marker) (AID 2282984); details: HepG2 Attagene TRANS M32 internal marker reporter;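 also: transcript level of a background control reporter unit measured by RT-PCR and capillary electrophoresis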
Procedure, shortened: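 Cell-based TRANS-format assay in HepG2: exogenous chimeric GAL4 reporter units transiently expressed, compounds applied 24 h. Reporter mRNA detected by RT-PCR plus capillary electrophoresis; this readout is an internal background marker.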

[18] = ATG_VDRE_CIS: Attagene CIS-FACTORIAL HepG2 Assay for human Vitamin D Receptor Element (VDRE) (AID 2282968; active = hit-call score of the fitted dose curve at least 0.9, where 1 is the maximum; inactive = score below 0.9); details: HepG2 VDRE cis-reporter transcription, actives raise or lower the signal
Procedure, shortened: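 Measures endogenous factor activity through cis-element-driven reporter transcripts in transiently transfected HepG2. Cells are treated 24 h; reporter mRNA is quantified by RT-PCR and capillary electrophoresis; fitting is bidirectional.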

Chain of Transcriptional activator Myb (Homo sapiens) (P10242 whole entry, looked up): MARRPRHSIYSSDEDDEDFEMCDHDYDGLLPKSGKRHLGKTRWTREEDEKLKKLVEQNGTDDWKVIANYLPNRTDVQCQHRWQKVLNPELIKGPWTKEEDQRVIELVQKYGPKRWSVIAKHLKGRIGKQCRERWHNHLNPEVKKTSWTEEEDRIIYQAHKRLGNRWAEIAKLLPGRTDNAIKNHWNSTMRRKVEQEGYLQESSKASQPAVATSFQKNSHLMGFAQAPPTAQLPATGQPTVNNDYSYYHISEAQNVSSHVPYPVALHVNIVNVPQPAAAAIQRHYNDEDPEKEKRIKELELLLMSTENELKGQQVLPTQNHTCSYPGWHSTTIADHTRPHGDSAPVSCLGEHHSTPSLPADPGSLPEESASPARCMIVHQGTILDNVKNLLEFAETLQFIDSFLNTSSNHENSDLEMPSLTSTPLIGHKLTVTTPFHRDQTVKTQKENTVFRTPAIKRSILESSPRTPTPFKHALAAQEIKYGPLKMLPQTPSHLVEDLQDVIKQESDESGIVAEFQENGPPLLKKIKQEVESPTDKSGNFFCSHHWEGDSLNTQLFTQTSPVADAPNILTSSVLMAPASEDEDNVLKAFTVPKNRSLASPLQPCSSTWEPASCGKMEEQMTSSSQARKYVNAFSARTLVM
Chain of Oxysterols receptor LXR-alpha (Homo sapiens) (Q13133 whole entry, looked up, the tested form may be a part): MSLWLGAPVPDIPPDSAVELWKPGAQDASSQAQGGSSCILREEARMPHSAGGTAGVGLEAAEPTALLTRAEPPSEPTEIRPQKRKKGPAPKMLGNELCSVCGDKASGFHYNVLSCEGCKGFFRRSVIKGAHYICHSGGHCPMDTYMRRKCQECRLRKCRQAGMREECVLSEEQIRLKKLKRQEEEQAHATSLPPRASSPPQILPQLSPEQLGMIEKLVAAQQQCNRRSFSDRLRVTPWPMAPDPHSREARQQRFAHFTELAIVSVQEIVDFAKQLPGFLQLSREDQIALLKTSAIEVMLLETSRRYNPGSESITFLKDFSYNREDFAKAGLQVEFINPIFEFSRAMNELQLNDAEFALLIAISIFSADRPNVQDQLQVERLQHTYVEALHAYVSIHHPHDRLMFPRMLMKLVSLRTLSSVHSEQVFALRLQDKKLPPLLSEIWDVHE
Chain of X-box-binding protein 1 (Homo sapiens) (P17861 whole entry, looked up): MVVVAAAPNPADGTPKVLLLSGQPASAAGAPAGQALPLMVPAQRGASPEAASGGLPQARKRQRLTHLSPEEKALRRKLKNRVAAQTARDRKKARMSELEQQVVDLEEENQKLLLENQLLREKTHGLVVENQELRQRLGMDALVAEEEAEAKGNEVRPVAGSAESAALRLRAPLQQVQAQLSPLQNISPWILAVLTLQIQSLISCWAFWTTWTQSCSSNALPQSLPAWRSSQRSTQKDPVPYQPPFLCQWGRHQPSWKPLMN
Chain of Nuclear receptor subfamily 4 group A member 2 (Homo sapiens) (P43354 whole entry, looked up, the tested form may be a part): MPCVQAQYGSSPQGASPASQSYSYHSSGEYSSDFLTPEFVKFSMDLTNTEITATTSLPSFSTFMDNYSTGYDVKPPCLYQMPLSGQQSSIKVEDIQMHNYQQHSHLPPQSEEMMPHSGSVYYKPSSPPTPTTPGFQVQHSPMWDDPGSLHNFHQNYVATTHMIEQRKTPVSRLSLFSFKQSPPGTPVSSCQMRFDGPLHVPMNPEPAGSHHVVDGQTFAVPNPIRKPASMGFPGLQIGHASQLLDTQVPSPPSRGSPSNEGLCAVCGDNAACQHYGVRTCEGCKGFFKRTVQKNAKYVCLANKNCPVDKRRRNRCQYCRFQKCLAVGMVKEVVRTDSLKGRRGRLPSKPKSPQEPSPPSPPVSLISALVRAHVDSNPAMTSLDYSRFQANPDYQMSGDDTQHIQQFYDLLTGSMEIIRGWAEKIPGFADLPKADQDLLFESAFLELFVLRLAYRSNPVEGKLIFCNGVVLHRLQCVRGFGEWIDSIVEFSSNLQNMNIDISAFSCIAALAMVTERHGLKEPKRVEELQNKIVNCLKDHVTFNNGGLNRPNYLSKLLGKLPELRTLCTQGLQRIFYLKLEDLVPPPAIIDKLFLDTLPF
Chain of Estrogen receptor (Homo sapiens) (P03372 whole entry, looked up, the tested form may be a part): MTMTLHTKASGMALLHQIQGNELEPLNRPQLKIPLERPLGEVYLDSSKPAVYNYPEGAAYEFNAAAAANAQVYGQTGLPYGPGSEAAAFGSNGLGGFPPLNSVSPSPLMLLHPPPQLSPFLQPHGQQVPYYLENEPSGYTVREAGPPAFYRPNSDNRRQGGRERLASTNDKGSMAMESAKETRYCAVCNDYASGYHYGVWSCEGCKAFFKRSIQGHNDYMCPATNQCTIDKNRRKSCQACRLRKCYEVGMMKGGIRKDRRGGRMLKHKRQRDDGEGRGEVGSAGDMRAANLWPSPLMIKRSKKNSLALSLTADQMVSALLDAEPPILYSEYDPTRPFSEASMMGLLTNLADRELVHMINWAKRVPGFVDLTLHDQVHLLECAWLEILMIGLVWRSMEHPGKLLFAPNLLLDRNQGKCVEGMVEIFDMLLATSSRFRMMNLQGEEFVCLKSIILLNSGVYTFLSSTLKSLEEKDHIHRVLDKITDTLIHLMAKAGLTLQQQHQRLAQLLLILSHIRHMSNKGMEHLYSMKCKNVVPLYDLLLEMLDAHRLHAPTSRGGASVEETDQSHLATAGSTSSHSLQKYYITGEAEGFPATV
Chain of Oxysterols receptor LXR-beta (Homo sapiens) (P55055 whole entry, looked up, the tested form may be a part): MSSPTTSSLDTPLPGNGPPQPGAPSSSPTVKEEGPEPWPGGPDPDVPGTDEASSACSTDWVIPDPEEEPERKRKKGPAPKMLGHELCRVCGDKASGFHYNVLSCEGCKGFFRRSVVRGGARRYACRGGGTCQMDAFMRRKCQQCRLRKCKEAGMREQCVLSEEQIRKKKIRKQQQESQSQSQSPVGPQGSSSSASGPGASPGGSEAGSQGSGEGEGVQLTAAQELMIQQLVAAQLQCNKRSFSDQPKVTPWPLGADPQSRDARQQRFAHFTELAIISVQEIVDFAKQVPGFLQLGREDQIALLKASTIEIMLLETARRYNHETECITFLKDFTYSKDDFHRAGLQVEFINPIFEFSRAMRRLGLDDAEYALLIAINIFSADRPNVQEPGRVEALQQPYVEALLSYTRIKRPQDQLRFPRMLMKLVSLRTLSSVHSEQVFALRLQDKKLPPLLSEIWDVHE
Chain of Hepatocyte nuclear factor 4-alpha (Homo sapiens) (P41235 whole entry, looked up): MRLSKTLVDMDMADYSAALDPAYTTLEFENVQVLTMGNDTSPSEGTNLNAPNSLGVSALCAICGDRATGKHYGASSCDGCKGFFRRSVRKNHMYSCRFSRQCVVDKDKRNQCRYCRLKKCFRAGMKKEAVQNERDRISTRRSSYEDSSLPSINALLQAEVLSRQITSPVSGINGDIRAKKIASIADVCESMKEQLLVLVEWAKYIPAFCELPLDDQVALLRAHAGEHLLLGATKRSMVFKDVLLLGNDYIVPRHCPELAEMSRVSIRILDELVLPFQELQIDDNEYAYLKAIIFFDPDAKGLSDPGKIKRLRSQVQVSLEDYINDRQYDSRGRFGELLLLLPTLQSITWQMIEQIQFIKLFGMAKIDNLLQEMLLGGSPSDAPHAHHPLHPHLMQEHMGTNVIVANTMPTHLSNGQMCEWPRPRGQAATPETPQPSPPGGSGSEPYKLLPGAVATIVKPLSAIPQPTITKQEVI
Chain of Bile acid receptor (Homo sapiens) (Q96RI1 whole entry, looked up, the tested form may be a part): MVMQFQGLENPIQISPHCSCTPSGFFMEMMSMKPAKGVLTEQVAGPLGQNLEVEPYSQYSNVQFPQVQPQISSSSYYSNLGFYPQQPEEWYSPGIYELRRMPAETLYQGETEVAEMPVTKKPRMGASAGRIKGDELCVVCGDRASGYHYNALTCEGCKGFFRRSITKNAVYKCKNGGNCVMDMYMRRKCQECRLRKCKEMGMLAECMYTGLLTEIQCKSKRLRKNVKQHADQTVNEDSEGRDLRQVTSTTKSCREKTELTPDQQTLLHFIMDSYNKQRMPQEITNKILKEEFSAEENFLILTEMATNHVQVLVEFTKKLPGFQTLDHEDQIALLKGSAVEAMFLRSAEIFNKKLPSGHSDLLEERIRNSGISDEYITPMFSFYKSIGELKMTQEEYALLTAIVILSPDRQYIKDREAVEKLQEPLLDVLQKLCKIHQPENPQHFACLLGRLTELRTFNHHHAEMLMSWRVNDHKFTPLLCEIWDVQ
Chain of Glucocorticoid receptor (Homo sapiens) (P04150 whole entry, looked up, the tested form may be a part): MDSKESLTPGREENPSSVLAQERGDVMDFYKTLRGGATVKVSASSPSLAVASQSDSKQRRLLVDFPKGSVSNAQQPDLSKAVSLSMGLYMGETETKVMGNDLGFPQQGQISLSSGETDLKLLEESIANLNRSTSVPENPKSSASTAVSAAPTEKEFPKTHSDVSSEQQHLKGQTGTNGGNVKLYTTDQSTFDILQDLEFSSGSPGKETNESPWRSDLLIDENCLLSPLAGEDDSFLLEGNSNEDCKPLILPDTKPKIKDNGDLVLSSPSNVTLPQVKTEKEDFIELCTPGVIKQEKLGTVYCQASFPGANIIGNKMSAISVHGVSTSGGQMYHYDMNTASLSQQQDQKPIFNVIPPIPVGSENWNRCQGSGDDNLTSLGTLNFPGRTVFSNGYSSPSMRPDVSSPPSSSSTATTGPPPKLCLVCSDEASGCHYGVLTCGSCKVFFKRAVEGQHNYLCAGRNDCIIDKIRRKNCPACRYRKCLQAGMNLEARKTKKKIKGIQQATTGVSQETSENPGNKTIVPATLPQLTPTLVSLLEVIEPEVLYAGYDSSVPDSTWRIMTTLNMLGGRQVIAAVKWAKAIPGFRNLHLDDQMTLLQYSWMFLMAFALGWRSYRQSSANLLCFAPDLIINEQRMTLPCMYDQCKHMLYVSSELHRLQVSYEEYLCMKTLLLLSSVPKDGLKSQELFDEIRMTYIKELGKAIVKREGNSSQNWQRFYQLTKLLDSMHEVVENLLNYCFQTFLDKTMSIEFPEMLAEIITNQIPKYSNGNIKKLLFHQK

SMILES | outcome [1] | outcome [2] | outcome [3] | outcome [4] | outcome [5] | outcome [6] | outcome [7] | outcome [8] | outcome [9] | outcome [10] | outcome [11] | outcome [12] | outcome [13] | outcome [14] | outcome [15] | outcome [16] | AC50 [12] | outcome [17] | outcome [18]
O=C(OCCCCCOC(=O)c1ccccc1)c1ccccc1 | inactive | inactive | inactive | inactive | inactive | inactive | inactive | inactive | inactive | inactive | inactive | – | – | – | – | – | – | – | –
CCCCCCCCCCCC(=O)OC | inactive | inactive | inactive | – | inactive | inactive | inactive | inactive | inactive | inactive | inactive | inactive | inactive | inactive | inactive | inactive | – | – | –
CC(=O)C(C)=CC1C(C)=CCCC1(C)C (stereo unspecified) | inactive | inactive | inactive | – | inactive | – | inactive | – | – | inactive | inactive | – | – | – | – | inactive | 29.8 µM (active) | inactive | –
CCCCc1ccc2c(n1)[C@@H](c1ccc(OC)cc1C[C@H](C)C(=O)O)[C@H](C(=O)O)[C@H]2c1ccc2c(c1)OCO2 | inactive | inactive | – | inactive | inactive | inactive | inactive | inactive | – | – | inactive | – | – | inactive | inactive | – | – | inactive | inactive
O=c1[nH]cc(F)c(=O)[nH]1 | inactive | inactive | inactive | – | inactive | inactive | – | – | – | inactive | – | – | inactive | – | – | – | – | inactive | –
